# According to PubChem BioAssay (NCATS):
# Records with an inconclusive call do not appear. A call without a number means that no potency is given here. Active and inactive are the calls of the source. Calls follow the shape of the dose curve; as a rule, active = well fitted inhibition curve with a large enough effect; inconclusive = small, poorly fitted or top-dose-only effect; inactive = flat fitted curve, though single readings scatter.
# Test system: CP203
# Experiment: qHTS profiling for inhibitors of Plasmodium falciparum proliferation (AID 504749); also: nearly all actives have a fitted effect of over 60% in size
# Details: P. falciparum in erythrocytes, SYBR Green DNA, 72 h; series mostly up to 28.7 µM
# Summary of the method: (§1)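 Readout was DNA-dye fluorescence from lysed cultures, ex 485/em 535 nm. Parasitized red cells had grown 72 h with compound; data scaled between 0.29 uM artemisinin and DMSO wells and corrected using vehicle-only plates.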
# Potency is read from the fitted curve at half-maximal effect.
row,SMILES,Potency
1,O=c1c2ccccc2[se]n1-c1ccccc1,inactive
2,CNC(=O)Oc1ccccc1C(=O)Nc1ccccc1,inactive
3,C[C@H]1CCC[C@H](O)CCCCCc2cc(O)cc(O)c2C(=O)O1,inactive

# Test system: CP211
# Experiment: as above
# Details: P. falciparum in erythrocytes, SYBR Green DNA, 72 h; series mostly up to 28.7 µM
# Summary of the method: as §1
row,SMILES,Potency
1,C[C@@H](Cc1ccccc1)NCCC(c1ccccc1)c1ccccc1,inactive
2,CNC(=O)Oc1ccccc1C(=O)Nc1ccccc1,inactive
3,N#CC(C#N)=Cc1cc(O)c(O)c(O)c1,13.5 µM (active)
4,CCC1(c2ccccc2)C(=O)NC(=O)N(C)C1=O (stereo not drawn),inactive
5,CC(N)Cc1ccc(O)cc1 (stereo not drawn),inactive
6,C[C@H]1CCC[C@H](O)CCCCCc2cc(O)cc(O)c2C(=O)O1,inactive
7,O=[N+]([O-])c1ccccc1,inactive
8,Oc1cc(Cl)c(Cl)cc1Cl,inactive
9,C/C(=C\c1csc(C)n1)[C@@H]1C[C@@H]2O[C@]2(C)CCC[C@H](C)[C@H](O)[C@@H](C)C(=O)C(C)(C)[C@@H](O)CC(=O)O1,0.003 µM (active)
10,O[C@H]1[C@H]2[C@H](O)CCCN2C[C@H]1O,inactive
11,O=c1[nH]c(=O)n(Cl)c(=O)n1Cl,inactive
12,CNC1(c2ccccc2Cl)CCCCC1=O (stereo not drawn),inactive
13,O=C(NCNC(=O)NC1C(=O)NC(=O)N1CO)NC1C(=O)NC(=O)N1CO (stereo not drawn),inactive
14,CC12NC(Cc3ccccc31)c1ccccc12 (stereo not drawn),inactive
15,Oc1cccc[c]1[Hg][Cl],9.53 µM (active)
16,CCC1(c2ccccc2)C(=O)NC(=O)NC1=O,inactive
17,c1csc(C2(N3CCCCC3)CCCCC2)c1,inactive
18,COc1ccc2c3c1O[C@H]1C(=O)CC[C@H]4[C@@H](C2)N(C)CC[C@]314,inactive
19,CN1C2CCC1CC(OC(c1ccccc1)c1ccc(Cl)cc1)C2 (stereo not drawn),15.1 µM (active)
20,C[C@]12CCC(=O)C[C@@H]1CC[C@@H]1[C@@H]2CC[C@]2(C)[C@@H](O)CC[C@@H]12,inactive
21,[O]=[Cr](=[O])([OH])[O][Cr](=[O])(=[O])[OH],inactive
22,Clc1ccccc1Cl,inactive
23,C=CCN(C1=NCCN1)c1c(Cl)cccc1Cl,inactive

# Test system: CP215
# Experiment: as above
# Details: P. falciparum in erythrocytes, SYBR Green DNA, 72 h; series mostly up to 28.7 µM
# Summary of the method: as §1
row,SMILES,Potency
1,C[C@@H](Cc1ccccc1)NCCC(c1ccccc1)c1ccccc1,inactive
2,O=c1c2ccccc2[se]n1-c1ccccc1,inactive
3,CC(N)Cc1ccc(O)cc1 (stereo not drawn),inactive
4,O=[N+]([O-])c1ccccc1,inactive
5,Oc1cc(Cl)c(Cl)cc1Cl,inactive
6,C/C(=C\c1csc(C)n1)[C@@H]1C[C@@H]2O[C@]2(C)CCC[C@H](C)[C@H](O)[C@@H](C)C(=O)C(C)(C)[C@@H](O)CC(=O)O1,0.0038 µM (active)
7,O[C@H]1[C@H]2[C@H](O)CCCN2C[C@H]1O,inactive
8,CNC1(c2ccccc2Cl)CCCCC1=O (stereo not drawn),inactive
9,O=C(NCNC(=O)NC1C(=O)NC(=O)N1CO)NC1C(=O)NC(=O)N1CO (stereo not drawn),inactive
10,[Cl-].[Cl-].[Hg+2],inactive
11,CNC(=O)OCC[N+](C)(C)C,inactive
12,CC12NC(Cc3ccccc31)c1ccccc12 (stereo not drawn),inactive
13,CN1[C@@H]2CC[C@H]1CC(OC1c3ccccc3CCc3ccccc31)C2 (stereo partly drawn),inactive
14,Oc1cccc[c]1[Hg][Cl],10.7 µM (active)
15,CCC1(c2ccccc2)C(=O)NC(=O)NC1=O,inactive
16,c1csc(C2(N3CCCCC3)CCCCC2)c1,inactive
17,CN1C2CCC1CC(OC(c1ccccc1)c1ccc(Cl)cc1)C2 (stereo not drawn),10.7 µM (active)
18,C[C@]12CCC(=O)C[C@@H]1CC[C@@H]1[C@@H]2CC[C@]2(C)[C@@H](O)CC[C@@H]12,inactive
19,F/C(COc1ccc2c(c1)[nH]c1ccccc12)=C1/CN2CCC1CC2,inactive
20,[O]=[Cr](=[O])([OH])[O][Cr](=[O])(=[O])[OH],inactive
21,Clc1ccccc1Cl,inactive
22,C=CCN(C1=NCCN1)c1c(Cl)cccc1Cl,inactive

# Test system: CP217
# Experiment: as above
# Details: P. falciparum in erythrocytes, SYBR Green DNA, 72 h; series mostly up to 28.7 µM
# Summary of the method: as §1
row,SMILES,Potency
1,CCN(CC)C(=O)/C(Cl)=C(\C)OP(=O)(OC)OC,inactive
2,CCC1C(C)=NN=C(c2ccc(OC)c(OC)c2)c2cc(OC)c(OC)cc21 (stereo not drawn),inactive
3,C=CCN=C=S,inactive
4,COc1ccc2c(c1OC)C(=O)OC2C1c2cc3c(cc2CCN1C)OCO3 (stereo not drawn),inactive
5,CCC1(c2ccccc2)C(=O)NC(=O)N(C)C1=O (stereo not drawn),inactive
6,CC(N)Cc1ccc(O)cc1 (stereo not drawn),inactive
7,CCOc1ccc2c3c1O[C@H]1[C@@H](O)C=C[C@H]4[C@@H](C2)N(C)CC[C@@]341,inactive
8,O=[N+]([O-])c1ccccc1,inactive
9,Oc1cc(Cl)c(Cl)cc1Cl,inactive
10,C/C(=C\c1csc(C)n1)[C@@H]1C[C@@H]2O[C@]2(C)CCC[C@H](C)[C@H](O)[C@@H](C)C(=O)C(C)(C)[C@@H](O)CC(=O)O1,0.004 µM (active)
11,O[C@H]1[C@H]2[C@H](O)CCCN2C[C@H]1O,inactive
12,O=c1[nH]c(=O)n(Cl)c(=O)n1Cl,inactive
13,CNC1(c2ccccc2Cl)CCCCC1=O (stereo not drawn),inactive
14,O=C(NCNC(=O)NC1C(=O)NC(=O)N1CO)NC1C(=O)NC(=O)N1CO (stereo not drawn),inactive
15,[Cl-].[Cl-].[Hg+2],8.91 µM (active)
16,CNC(=O)OCC[N+](C)(C)C,inactive
17,CCCN1CCCC2Cc3[nH]ncc3CC21 (stereo not drawn),inactive
18,CN1[C@@H]2CC[C@H]1CC(OC1c3ccccc3CCc3ccccc31)C2 (stereo partly drawn),3.16 µM (active)
19,c1ccc(C2(N3CCCC3)CCCCC2)cc1,8.91 µM (active)
20,Oc1cccc[c]1[Hg][Cl],8.91 µM (active)
21,CCC1(c2ccccc2)C(=O)NC(=O)NC1=O,inactive
22,c1csc(C2(N3CCCCC3)CCCCC2)c1,inactive
23,C=CCC1(C(C)CCC)C(=O)N=C(S)NC1=O (stereo not drawn),inactive
24,COc1ccc2c3c1O[C@H]1C(=O)CC[C@H]4[C@@H](C2)N(C)CC[C@]314,inactive
25,CN1C2CCC1CC(OC(c1ccccc1)c1ccc(Cl)cc1)C2 (stereo not drawn),7.08 µM (active)
26,C[C@]12CCC(=O)C[C@@H]1CC[C@@H]1[C@@H]2CC[C@]2(C)[C@@H](O)CC[C@@H]12,inactive
27,c1cc2c(c(NC3=NCCN3)c1)CCCC2,inactive
28,[O]=[Cr](=[O])([OH])[O][Cr](=[O])(=[O])[OH],inactive
29,Clc1ccccc1Cl,inactive
30,C=CCN(C1=NCCN1)c1c(Cl)cccc1Cl,inactive
